# Source: PubChem BioAssay AID1006 (Sanford-Burnham Center for Chemical Genomics, 2008)
# Out of some 200,000 compounds screened, about 3,000 (1.5%) were called active.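 The calls were made as follows: active = inhibition above about 50% when tested at 10 µM (limit read from the data); inactive = the rest.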 The entries come from a sample that favours actives as a whole.
# Biological target: Luciferin 4-monooxygenase (Photinus pyralis) (UniProt P08659)
# Test: inhibition of purified FLuc reporter enzyme – biochemical, luminescence, ATPLite, artefact control for luciferase-based inhibitor screens, primary screen (AID 1006)
# Conditions: ATPLite firefly luciferase biochemical luminescence, 10 min; at 10 µM; hits give high values
# Chain of Luciferin 4-monooxygenase (Photinus pyralis) (P08659 whole entry, looked up): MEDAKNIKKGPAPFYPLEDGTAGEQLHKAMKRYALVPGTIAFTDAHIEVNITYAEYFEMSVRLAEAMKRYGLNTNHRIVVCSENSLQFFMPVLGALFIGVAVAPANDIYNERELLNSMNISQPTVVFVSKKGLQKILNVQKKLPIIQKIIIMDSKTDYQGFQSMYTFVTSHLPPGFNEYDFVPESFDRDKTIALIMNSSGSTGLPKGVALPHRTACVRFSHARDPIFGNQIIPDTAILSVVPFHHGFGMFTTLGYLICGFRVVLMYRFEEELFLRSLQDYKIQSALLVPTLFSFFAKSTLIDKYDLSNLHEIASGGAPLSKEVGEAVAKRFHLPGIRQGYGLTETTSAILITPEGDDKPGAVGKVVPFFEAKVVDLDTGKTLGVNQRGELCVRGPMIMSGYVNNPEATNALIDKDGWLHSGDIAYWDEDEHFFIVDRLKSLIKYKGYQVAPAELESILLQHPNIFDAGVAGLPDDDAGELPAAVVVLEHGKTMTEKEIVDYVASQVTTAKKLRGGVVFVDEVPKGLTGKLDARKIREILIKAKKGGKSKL
row,Structure (SMILES),inhibition
1,COc1ccccc1-n1ccnc1SCC(=O)NC(C)(C)C,-7.3% (inactive)
2,CN1CCN(C(=O)N2c3ccccc3CCc3ccccc32)CC1,-4.4% (inactive)
3,COc1ccc(-c2csc(-c3cccs3)n2)cc1OC,19.9% (inactive)
4,CS(=O)(=O)c1ccc2c(c1)SC1=NC(=O)/C(=C/c3ccco3)C(=N)N12,13.2% (inactive)
5,S=c1[nH]nc(/C=C/c2ccccc2)o1,7.5% (inactive)
6,CC(=O)Nc1ccc(S(=O)(=O)NC2(C(F)(F)F)C(=O)NC(C)=C2C#N)cc1 (stereo unspecified),-5.9% (inactive)
7,CCN(CC)c1ccc([N+](=O)[O-])cc1C(=O)O,-4.3% (inactive)
8,O=C1CC(c2c(F)cccc2Cl)C(n2cncn2)C(O)=C1C1NCCc2ccccc21 (stereo unspecified),-4.6% (inactive)
9,O=C(CCC(=O)N1CCCC1)Nc1ccc([N+](=O)[O-])cc1,-1.6% (inactive)
10,CCc1c(C)sc(NC(=O)/C=C/c2ccc3c(c2)OCO3)c1C(=O)OC,5% (inactive)
11,CCOc1ccc2nc(N3CCCN(C(=O)Nc4ccccc4C)CC3)c(C#N)cc2c1,-2% (inactive)
12,c1ccc(-n2nnnc2-c2cccnc2)cc1,-0.4% (inactive)
13,O=C(O)/C=C/c1ccc(OCCCF)cc1,-2.5% (inactive)
14,O=C(CSc1nncs1)NC1CCCc2ccccc21 (stereo unspecified),-8.5% (inactive)
15,C/C(=N/NC(=O)CSc1ccccn1)c1ccc([N+](=O)[O-])cc1,-6.6% (inactive)
16,O=C(CCCN1C(=O)/C(=C\c2ccco2)SC1=S)Nc1cccc2ccccc12,-1.3% (inactive)
17,Cn1c(=O)c(Sc2ccc(Cl)cc2)c(O)c2ccccc21,-5.7% (inactive)
18,C/C(=N\Nc1nc(Nc2ccccc2)nc(N2CCOCC2)n1)c1cccs1,5.5% (inactive)
19,O=C(Nc1ccc2nccnc2c1)c1ccco1,13% (inactive)
20,O=c1oc(-c2ccco2)nc2sc3c(c12)CCCCC3,82.9% (active)
21,CC(C)C(=O)OCC(=O)Nc1ccc2c(c1)CCC2,8.9% (inactive)

row,Structure (SMILES),inhibition
1,CC(=O)n1c(C=Nc2ccccc2)c(O)c2ccccc21,61.6% (active)
2,COc1ccc(NC(=O)c2ccc(C#CC(C)(C)O)cc2)cc1,5.6% (inactive)
3,COc1ccc(/C=N/NC(=O)c2ccncc2)cc1CN1CCCc2ccccc21,-8.3% (inactive)
4,O=C(Oc1ccc(-c2nc(-c3ccccn3)no2)cc1)c1ccccc1,65.5% (active)
5,Cc1noc(C)c1COc1ccc2ccc(=O)oc2c1,-2.2% (inactive)
6,Cc1ccc2nc(-c3ccc(SCC(=O)Nc4cc(C)on4)nc3)[nH]c2c1,73.4% (active)
7,CCc1ccc(Oc2nc([N+](=O)[O-])nn2C)cc1,-9.5% (inactive)
8,CCCCCC(=O)Nc1ccc2oc(-c3ccncc3)nc2c1,-5.7% (inactive)
9,Cc1ccc(Cc2nc(-c3cccc(C)c3)no2)cc1,2.3% (inactive)
10,CCOc1ncccc1C(=O)OCc1cn2cc(Cl)ccc2n1,-4.4% (inactive)
11,O=C(Nc1ccc(Cl)cn1)c1ccc2c(c1)OCCO2,82.7% (active)
12,Cc1ccc(S(=O)(=O)/N=C(/Nc2ccccn2)c2ccc(Cl)cc2)cc1,-1.5% (inactive)
13,C1=C(CCNc2ncnc3c2cnn3-c2ccccc2)CCCC1,10.5% (inactive)
14,COc1ccc(NC(=S)N2N=CCC2c2ccccc2)cc1 (stereo unspecified),65.3% (active)
15,O=C(NC(Cc1c[nH]c2ccccc12)C(=O)O)/C(=C/c1ccco1)NC(=O)c1ccccc1 (stereo unspecified),-0.6% (inactive)
16,Nc1ncc(-c2cc3ccccc3oc2=O)s1,32.1% (inactive)
17,Cc1cccc(NC(=O)NC(=S)NC(=O)c2ccccc2)c1,12.7% (inactive)
18,CCc1ccccc1N1C(=O)C2C3CC(=O)C(c4ccccc43)C2C1=O (stereo unspecified),-5.1% (inactive)
19,Cc1ccc(-c2nc3ccccc3[nH]2)cc1N,80.7% (active)
20,CC(CC(=O)C1C(C)C=CCC1(C)C)NNC(N)=O (stereo unspecified),-6.1% (inactive)
21,Cc1ccc(N(C(=O)Cc2cccs2)C(C(=O)NCC2CCCO2)c2ccncc2)cc1 (stereo unspecified),-3.7% (inactive)

row,Structure (SMILES),inhibition
1,O=C(Cn1c(N2CCN(C/C=C/c3ccccc3)CC2)nc2ccccc21)c1ccccc1,-2.2% (inactive)
2,O=C(/C=C/c1ccc(N2CCOCC2)cc1)c1ccccc1,60.8% (active)
3,COc1ccc(Nc2nc(NCc3ccco3)nc(N/N=C/c3ccccc3Cl)n2)cc1,-1.1% (inactive)
4,COc1cc(/C=N/NC(=O)c2cc(C)n(-c3ccc(F)cc3)c2C)cc(OC)c1O,5.2% (inactive)
5,Cc1nc2ccc(NC(=S)N3CCC(C)CC3)cc2nc1C,-2.6% (inactive)
6,FC(F)(F)c1cnc(Oc2ccccc2-c2nnc(-c3ccc(Cl)cc3)o2)c(Cl)c1,-1.6% (inactive)
7,Cc1ccccc1C1=N/C(=C/c2cccnc2)C(=O)O1,34.5% (inactive)
8,COc1ccc(F)c(-c2nc(CN3CCC(c4ccccc4)CC3)c(C)o2)c1,0.5% (inactive)
9,CCOc1ccc2nc(Nc3nc4ccc(NC(C)=O)cc4s3)sc2c1,8.7% (inactive)
10,CCC(C)N(C)C1CCN(C(=S)Nc2ccc(OC)cc2)CC1 (stereo unspecified),-0.3% (inactive)
11,CC(=O)Nc1ccc(-c2csc(NC(=O)Nc3ccccc3)n2)cc1,-0.4% (inactive)
12,COc1ccc(-c2cc3ccc(OCc4nn[nH]n4)cc3oc2=O)cc1,81.4% (active)
13,COc1cc(CNC2CCCCC2)c(Br)cc1OC1CCCC1,-3.7% (inactive)
14,COc1ccc(C=Nc2cccc3ncccc23)cc1,-0.8% (inactive)
15,CCN(CC)S(=O)(=O)c1cccc(C(=O)Nc2ccccc2)c1,-4.6% (inactive)
16,N/C(=N\OC(=O)CC1CCCCC1)c1ccccc1,90.2% (active)
17,O=C(Oc1ccccc1Cl)c1ccc(N2CCOCC2)c([N+](=O)[O-])c1,-14.3% (inactive)
18,COc1cccc(/C=N\NC(=O)C2=NNC(=O)C2C)c1O (stereo unspecified),83.5% (active)
19,COc1cc(/C=N/NC(=O)c2ccccc2)ccc1OS(=O)(=O)c1ccccc1,-2.6% (inactive)
